Measurements as given in ChEMBL document CHEMBL1961873, “Compounds: GSK PKIS; Assays: Nanosyn kinase panel” (2012).

Experiments:
[1] = target: Protein kinase C gamma type (Homo sapiens) (UniProt P05129); conditions: at 1 µM;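 further: each value is an averaged percent inhibition of the enzyme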
[2] = target: T1, Protein kinase C iota type (Homo sapiens) (UniProt P41743); conditions: at 0.1 µM
T1 sequence (whole entry): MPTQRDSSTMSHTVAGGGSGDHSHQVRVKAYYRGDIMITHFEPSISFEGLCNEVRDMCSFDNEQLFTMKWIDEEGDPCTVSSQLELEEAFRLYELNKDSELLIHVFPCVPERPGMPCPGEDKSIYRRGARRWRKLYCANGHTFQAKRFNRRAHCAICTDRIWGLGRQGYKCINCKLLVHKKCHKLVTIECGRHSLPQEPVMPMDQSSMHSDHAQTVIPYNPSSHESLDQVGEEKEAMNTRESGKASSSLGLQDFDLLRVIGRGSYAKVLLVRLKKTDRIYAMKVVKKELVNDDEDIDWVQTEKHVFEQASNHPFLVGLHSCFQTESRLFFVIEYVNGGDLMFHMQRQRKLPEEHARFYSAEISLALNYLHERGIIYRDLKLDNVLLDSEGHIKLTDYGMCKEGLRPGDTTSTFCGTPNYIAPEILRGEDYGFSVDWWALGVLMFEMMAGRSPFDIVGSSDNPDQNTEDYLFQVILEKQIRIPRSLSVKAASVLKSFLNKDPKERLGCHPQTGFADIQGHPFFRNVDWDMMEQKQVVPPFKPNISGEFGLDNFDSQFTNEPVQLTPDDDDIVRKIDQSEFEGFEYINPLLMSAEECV

[3] = target: T1, Protein kinase C iota type (Homo sapiens); conditions: at 1 µM
[4] = target: Protein kinase C theta type (Homo sapiens) (UniProt Q04759); conditions: at 0.1 µM
[5] = target: Protein kinase C theta type (Homo sapiens) (UniProt Q04759); conditions: at 1 µM
[6] = target: Protein kinase C beta type (Homo sapiens) (UniProt P05771); conditions: at 0.1 µM
[7] = target: Protein kinase C beta type (Homo sapiens) (UniProt P05771); conditions: at 1 µM
[8] = target: T2, Serine/threonine-protein kinase D1 (Homo sapiens) (UniProt Q15139); conditions: at 0.1 µM
T2 sequence (whole entry): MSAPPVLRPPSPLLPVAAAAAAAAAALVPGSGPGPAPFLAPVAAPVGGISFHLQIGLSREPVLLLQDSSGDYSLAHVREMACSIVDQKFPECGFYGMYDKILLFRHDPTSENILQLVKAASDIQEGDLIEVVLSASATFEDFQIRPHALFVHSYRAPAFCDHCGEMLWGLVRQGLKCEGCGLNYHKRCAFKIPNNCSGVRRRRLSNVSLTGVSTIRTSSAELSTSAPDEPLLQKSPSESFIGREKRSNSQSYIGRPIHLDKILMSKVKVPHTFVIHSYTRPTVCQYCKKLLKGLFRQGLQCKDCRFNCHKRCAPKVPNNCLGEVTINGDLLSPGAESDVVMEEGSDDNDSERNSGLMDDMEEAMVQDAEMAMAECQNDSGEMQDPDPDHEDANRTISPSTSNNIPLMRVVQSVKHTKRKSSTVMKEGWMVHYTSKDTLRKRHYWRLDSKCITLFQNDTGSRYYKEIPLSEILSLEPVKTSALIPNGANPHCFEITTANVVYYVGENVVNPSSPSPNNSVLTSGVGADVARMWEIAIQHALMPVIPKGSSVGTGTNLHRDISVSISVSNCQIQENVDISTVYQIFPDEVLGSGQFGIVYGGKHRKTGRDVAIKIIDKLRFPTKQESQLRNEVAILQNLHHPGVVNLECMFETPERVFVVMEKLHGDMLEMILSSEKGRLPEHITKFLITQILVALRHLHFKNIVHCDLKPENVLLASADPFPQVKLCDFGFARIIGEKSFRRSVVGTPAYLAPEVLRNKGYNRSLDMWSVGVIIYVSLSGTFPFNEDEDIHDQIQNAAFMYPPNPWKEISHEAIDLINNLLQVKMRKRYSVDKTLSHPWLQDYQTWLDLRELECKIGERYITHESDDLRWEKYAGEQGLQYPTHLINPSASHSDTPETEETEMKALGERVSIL

[9] = target: T2, Serine/threonine-protein kinase D1 (Homo sapiens); conditions: at 1 µM
[10] = target: T3, Serine/threonine-protein kinase D2 (Homo sapiens) (UniProt Q9BZL6); conditions: at 0.1 µM
T3 sequence (whole entry): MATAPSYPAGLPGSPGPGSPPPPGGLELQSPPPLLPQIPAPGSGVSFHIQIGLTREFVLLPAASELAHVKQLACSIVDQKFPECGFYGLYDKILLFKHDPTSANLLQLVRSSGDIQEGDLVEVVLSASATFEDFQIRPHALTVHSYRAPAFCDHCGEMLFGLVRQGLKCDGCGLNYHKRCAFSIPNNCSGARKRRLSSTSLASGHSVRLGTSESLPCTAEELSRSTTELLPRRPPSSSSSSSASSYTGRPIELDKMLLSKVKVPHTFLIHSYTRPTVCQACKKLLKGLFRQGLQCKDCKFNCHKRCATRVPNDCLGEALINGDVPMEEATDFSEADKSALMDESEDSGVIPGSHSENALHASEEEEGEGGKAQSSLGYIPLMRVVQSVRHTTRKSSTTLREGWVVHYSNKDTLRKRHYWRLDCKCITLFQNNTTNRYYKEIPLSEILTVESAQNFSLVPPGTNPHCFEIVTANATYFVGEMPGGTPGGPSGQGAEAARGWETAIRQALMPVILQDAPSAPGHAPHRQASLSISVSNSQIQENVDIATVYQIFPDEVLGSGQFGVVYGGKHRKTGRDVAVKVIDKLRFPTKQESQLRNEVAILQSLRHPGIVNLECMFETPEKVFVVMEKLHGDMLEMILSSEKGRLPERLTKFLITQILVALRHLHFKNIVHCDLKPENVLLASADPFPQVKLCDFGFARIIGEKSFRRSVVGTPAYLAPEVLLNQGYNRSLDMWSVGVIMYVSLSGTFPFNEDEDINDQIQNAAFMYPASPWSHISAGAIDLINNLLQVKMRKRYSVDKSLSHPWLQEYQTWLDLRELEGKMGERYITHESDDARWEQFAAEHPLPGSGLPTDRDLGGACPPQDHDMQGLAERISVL

[11] = target: T3, Serine/threonine-protein kinase D2 (Homo sapiens); conditions: at 1 µM
[12] = target: T4, Serine/threonine-protein kinase D3 (Homo sapiens) (UniProt O94806); conditions: at 0.1 µM
T4 sequence (whole entry): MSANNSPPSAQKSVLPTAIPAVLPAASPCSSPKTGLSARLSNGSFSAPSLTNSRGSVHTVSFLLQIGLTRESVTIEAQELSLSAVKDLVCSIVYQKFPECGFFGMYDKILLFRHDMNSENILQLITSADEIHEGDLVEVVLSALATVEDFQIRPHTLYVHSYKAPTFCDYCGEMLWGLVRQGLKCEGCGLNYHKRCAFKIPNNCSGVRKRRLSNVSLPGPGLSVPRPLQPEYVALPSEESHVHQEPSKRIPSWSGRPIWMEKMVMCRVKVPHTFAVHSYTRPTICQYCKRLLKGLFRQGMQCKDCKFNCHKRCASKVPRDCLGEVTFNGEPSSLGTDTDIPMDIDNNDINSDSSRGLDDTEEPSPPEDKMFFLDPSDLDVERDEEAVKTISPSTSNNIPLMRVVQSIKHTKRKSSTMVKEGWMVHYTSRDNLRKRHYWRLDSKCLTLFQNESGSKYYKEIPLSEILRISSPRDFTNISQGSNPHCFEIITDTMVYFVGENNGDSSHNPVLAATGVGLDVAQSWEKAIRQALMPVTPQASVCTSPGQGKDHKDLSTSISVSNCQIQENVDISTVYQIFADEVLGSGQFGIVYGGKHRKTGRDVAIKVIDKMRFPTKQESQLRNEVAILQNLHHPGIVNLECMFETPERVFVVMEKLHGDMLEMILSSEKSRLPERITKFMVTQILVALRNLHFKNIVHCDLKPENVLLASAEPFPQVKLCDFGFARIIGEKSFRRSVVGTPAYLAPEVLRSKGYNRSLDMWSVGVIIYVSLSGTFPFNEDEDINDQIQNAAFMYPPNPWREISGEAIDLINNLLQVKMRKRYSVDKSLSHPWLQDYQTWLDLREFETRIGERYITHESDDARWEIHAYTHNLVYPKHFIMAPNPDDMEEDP

[13] = target: T4, Serine/threonine-protein kinase D3 (Homo sapiens); conditions: at 1 µM
[14] = target: T5, cGMP-dependent protein kinase 1 (Homo sapiens) (UniProt Q13976); conditions: at 0.1 µM
T5 sequence (whole entry): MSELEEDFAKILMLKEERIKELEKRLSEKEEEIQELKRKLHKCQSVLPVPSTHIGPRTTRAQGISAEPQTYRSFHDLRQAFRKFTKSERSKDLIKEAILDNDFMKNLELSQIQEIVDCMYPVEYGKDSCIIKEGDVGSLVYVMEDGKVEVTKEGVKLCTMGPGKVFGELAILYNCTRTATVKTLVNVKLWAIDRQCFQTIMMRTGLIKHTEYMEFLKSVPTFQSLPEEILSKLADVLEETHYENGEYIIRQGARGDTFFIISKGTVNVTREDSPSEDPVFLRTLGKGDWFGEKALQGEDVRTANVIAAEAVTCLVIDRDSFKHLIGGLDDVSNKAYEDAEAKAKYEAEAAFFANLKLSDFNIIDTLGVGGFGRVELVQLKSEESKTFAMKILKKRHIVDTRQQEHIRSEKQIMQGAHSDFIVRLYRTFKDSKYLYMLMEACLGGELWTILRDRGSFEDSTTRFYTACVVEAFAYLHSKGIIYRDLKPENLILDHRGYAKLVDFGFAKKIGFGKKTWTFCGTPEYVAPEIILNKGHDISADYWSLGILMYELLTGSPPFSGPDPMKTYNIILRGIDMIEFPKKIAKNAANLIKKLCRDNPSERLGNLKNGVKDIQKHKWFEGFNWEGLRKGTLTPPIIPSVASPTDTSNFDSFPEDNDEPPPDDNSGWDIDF

[15] = target: T5, cGMP-dependent protein kinase 1 (Homo sapiens); conditions: at 1 µM
[16] = target: T6, cGMP-dependent protein kinase 2 (Homo sapiens) (UniProt Q13237); conditions: at 0.1 µM
T6 sequence (whole entry): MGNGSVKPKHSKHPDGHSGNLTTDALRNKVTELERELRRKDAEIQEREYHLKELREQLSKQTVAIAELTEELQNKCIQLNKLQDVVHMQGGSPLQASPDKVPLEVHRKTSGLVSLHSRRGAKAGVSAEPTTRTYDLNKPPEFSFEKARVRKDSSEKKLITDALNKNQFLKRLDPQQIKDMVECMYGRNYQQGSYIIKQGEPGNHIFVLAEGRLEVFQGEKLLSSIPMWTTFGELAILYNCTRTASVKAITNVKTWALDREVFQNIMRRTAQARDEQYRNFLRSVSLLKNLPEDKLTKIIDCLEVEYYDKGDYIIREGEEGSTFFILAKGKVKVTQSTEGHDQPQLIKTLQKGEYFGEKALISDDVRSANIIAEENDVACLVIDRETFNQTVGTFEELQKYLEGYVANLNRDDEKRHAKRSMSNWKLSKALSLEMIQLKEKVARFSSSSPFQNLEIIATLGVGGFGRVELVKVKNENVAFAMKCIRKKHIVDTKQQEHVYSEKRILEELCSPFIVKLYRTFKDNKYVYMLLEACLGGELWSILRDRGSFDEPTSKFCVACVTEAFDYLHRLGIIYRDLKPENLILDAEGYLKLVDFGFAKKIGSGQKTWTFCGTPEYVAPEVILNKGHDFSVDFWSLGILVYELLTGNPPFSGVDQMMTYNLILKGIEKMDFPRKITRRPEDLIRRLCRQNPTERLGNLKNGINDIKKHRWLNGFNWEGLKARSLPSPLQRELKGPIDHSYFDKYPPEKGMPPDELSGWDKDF

[17] = target: T6, cGMP-dependent protein kinase 2 (Homo sapiens); conditions: at 1 µM
[18] = target: T7, cAMP-dependent protein kinase catalytic subunit PRKX (Homo sapiens) (UniProt P51817); conditions: at 0.1 µM
T7 sequence (whole entry): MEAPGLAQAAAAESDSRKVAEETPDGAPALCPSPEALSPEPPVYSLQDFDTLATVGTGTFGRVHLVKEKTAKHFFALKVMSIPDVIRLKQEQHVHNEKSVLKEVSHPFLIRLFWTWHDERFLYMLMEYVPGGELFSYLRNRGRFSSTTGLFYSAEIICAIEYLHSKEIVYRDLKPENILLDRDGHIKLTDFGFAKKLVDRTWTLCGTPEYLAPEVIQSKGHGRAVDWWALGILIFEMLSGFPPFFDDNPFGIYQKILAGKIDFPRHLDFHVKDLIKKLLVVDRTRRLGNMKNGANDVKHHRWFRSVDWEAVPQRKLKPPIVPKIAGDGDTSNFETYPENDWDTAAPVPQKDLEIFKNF

[19] = target: T7, cAMP-dependent protein kinase catalytic subunit PRKX (Homo sapiens); conditions: at 1 µM
[20] = target: Rho-associated protein kinase 1 (Homo sapiens) (UniProt Q13464); conditions: at 0.1 µM;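 further: values are mean percent inhibition of ROCK1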
Chain of Rho-associated protein kinase 1 (Homo sapiens) (Q13464 2-1354 limits assumed): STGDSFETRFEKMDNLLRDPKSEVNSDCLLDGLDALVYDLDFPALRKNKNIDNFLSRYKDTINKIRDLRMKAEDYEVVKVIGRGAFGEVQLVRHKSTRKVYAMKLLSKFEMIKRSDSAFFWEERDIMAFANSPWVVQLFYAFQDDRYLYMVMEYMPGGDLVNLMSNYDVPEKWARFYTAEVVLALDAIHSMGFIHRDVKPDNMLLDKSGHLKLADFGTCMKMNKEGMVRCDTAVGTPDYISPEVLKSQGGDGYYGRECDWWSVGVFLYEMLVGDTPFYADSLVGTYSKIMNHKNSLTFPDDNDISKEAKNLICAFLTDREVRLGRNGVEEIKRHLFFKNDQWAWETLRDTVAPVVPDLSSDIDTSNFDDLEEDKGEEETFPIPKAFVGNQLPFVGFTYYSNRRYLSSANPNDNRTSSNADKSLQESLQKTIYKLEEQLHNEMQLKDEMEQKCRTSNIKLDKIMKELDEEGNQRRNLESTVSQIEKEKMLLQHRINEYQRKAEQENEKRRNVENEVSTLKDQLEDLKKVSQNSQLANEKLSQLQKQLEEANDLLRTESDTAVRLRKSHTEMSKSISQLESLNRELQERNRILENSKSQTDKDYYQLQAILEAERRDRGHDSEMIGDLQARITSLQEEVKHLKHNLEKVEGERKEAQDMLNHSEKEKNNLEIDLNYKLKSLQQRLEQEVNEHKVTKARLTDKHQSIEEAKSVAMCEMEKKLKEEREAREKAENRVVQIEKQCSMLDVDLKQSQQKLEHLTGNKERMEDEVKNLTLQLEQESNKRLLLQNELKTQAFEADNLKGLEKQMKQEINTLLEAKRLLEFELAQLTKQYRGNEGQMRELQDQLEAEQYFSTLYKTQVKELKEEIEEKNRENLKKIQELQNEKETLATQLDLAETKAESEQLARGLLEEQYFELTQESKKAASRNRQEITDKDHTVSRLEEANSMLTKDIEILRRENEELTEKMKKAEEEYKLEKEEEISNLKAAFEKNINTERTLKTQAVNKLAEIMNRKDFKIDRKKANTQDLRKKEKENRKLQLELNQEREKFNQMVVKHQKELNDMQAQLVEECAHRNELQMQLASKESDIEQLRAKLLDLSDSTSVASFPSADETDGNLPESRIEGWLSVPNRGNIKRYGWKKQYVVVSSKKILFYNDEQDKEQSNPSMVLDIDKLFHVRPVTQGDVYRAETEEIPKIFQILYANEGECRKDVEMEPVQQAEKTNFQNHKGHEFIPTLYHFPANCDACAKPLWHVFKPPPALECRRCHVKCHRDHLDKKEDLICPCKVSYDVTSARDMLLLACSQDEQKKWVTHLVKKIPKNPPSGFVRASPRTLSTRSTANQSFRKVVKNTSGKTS

Chain of Protein kinase C beta type (Homo sapiens) (P05771 2-671 limits assumed): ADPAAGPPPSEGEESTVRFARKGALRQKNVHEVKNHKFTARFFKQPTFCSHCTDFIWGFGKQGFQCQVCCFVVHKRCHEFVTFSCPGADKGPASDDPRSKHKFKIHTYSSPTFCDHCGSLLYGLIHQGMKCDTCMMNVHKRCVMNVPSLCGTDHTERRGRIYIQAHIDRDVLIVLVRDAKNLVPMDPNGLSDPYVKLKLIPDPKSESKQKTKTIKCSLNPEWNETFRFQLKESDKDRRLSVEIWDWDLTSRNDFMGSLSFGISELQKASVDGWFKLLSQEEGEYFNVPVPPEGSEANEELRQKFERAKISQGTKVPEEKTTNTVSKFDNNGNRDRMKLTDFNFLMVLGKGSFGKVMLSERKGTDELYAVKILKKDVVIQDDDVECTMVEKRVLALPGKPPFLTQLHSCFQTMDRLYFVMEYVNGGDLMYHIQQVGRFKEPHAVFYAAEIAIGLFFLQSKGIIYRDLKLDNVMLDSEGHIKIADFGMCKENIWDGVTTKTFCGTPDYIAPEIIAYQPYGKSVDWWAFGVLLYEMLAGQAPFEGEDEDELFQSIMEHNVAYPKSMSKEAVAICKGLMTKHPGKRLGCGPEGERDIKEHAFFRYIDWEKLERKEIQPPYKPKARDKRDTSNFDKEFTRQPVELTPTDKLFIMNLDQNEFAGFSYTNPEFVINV
Chain of Protein kinase C theta type (Homo sapiens) (Q04759 whole entry, looked up): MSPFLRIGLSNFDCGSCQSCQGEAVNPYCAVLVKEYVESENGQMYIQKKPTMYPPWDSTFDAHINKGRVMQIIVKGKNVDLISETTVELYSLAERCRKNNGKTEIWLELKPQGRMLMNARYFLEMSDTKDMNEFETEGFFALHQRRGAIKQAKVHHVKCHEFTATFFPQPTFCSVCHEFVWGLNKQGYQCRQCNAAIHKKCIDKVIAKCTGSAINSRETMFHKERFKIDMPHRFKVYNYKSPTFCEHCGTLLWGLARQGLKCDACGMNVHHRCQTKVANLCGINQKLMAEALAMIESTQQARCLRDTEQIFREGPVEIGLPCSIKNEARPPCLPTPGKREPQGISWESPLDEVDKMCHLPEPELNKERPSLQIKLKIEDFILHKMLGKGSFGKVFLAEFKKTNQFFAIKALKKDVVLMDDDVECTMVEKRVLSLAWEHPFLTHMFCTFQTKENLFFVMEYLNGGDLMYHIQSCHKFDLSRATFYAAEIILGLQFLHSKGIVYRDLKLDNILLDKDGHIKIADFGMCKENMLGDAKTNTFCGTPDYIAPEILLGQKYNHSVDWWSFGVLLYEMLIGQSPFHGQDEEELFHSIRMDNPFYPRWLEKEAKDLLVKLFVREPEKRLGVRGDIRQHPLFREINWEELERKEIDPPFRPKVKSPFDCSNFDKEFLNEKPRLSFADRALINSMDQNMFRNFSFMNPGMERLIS

Row | Structure (SMILES) | inhibition [1] | inhibition [2] | inhibition [3] | inhibition [4] | inhibition [5] | inhibition [6] | inhibition [7] | inhibition [8] | inhibition [9] | inhibition [10] | inhibition [11] | inhibition [12] | inhibition [13] | inhibition [14] | inhibition [15] | inhibition [16] | inhibition [17] | inhibition [18] | inhibition [19] | inhibition [20]
1 | N#Cc1c(NC(=O)c2ccccc2F)sc2c1CCCC2 | 0.15% | -1.48% | -0.75% | -0.76% | -0.86% | -0.47% | 0.43% | -1.42% | 0.24% | 0.84% | 1.58% | -2.11% | -0.58% | -2.04% | -0.46% | -1.17% | -0.91% | -0.74% | -0.83% | -0.67%
2 | Cc1cc(Cl)cc2c1NC(=O)C2=NNc1ccc(S(N)(=O)=O)cc1 | 1.99% | 0.57% | 0.13% | 1.67% | 3.19% | 0.04% | 1.07% | 2.49% | 2.15% | 2.28% | 2.34% | 2.25% | 1.81% | 1.17% | 3.27% | 2.01% | 2% | 1.43% | 3.22% | 0.02%
3 | NS(=O)(=O)c1cccc(Nc2cc(-c3ccc(F)cc3)n[nH]2)c1 | 2.43% | 1.19% | 0.46% | 3.52% | 8.77% | 1.7% | 3.53% | -0.81% | 4.04% | 2.47% | 3.29% | 2.9% | 3.78% | 2.36% | 5.63% | 4.45% | 6.86% | 6.02% | 9.4% | 1.22%
